Columns and labels:
Test in all cases: PBM binding z-score (relative to random genomic background probes); higher = stronger binding; sequences stand for … in GC…GCGATTGACAGCGTAGAATGAAGG
[1] = test system: RARb homodimer (NR concentration 270 nM)
Outline: (§1)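 Each nuclear receptor dimer, without ligand, was incubated for 1 h on custom Agilent 4×180K protein-binding microarrays. Binding was detected with antibodies against each partner (one per run), and scanned fluorescence was regression-normalized. The binding z-scores are referenced to random human genomic background probes.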

[2] = test system: RARg:RXRa (NR concentration 270 nM, RXRa partner concentration 90 nM)
Outline: as §1

[3] = test system: RARg homodimer (NR concentration 270 nM)
Outline: as §1

[4] = test system: RXRa DBDmut IVT, anti-RXR (DBD mutation: RXRa K156A/R161A, NR concentration 90 nM)
Outline: as §1

[5] = test system: RXRa homodimer (NR concentration 180 nM)
Outline: as §1

[6] = test system: THRa:RXRa (NR concentration 90 nM, RXRa partner concentration 90 nM)
Outline: as §1

[7] = test system: THRa homodimer (NR concentration 90 nM)
Outline: as §1

[8] = test system: VDR:RXRa (NR concentration 270 nM, RXRa partner concentration 90 nM)
Outline: as §1

[9] = test system: VDR homodimer (NR concentration 270 nM)
Outline: as §1

Row | Sequence | PBM binding z-score [1] | PBM binding z-score [2] | PBM binding z-score [3] | PBM binding z-score [4] | PBM binding z-score [5] | PBM binding z-score [6] | PBM binding z-score [7] | PBM binding z-score [8] | PBM binding z-score [9]
1 | CAAACTAGGTCACCGGAAGGTGAAAGTCCGCATG | 4.38 | 6.41 | 5.87 | 1.3 | 4.7 | 4.01 | 2.37 | 3.4 | 0.904
2 | CGTAGTTGGTCAAGGTCACACACGCTATAGGTAC | 4.23 | 4.34 | 4.9 | 2.14 | 4.06 | 4.05 | 3.89 | 4.2 | 2.45
3 | CCTTGCGGGTCAAGGTTATAGCACGGGTGGTACG | 3.04 | 4.37 | 4.11 | 0.089 | 4.68 | 3 | 0.776 | 2.95 | 1.01
4 | CGTCCAAGGTCAATGCTAGGTCAATGAAAGCATT | 5.08 | 7.66 | 6.89 | 3.4 | 5.18 | 4.57 | 3.59 | 5.33 | 3.48
5 | CTAACTAGGTCAAAGGTCAAAGTCGAGCCAACCA | 4.93 | 8.93 | 7.64 | 2.72 | 10.3 | 4.84 | 1.59 | 6.59 | 3.19
6 | GTACCCAGGTGAATAGGTCGTTGATGAGTAGGCG | 1.16 | 1.5 | 0.814 | -0.431 | 1.18 | 1.31 | 0.537 | 0.54 | 0.0528
7 | ATCTCTAGTTAACAAGTTCAGTGAAAGAGAGGAC | 1.64 | 1.07 | 1.06 | 1.03 | 0.676 | 1.12 | 0.867 | 2.52 | 2.76
8 | TAGCCTAGGTCAGGGGCCAGTATACCACGCGAAC | 2.47 | 3.16 | 3.82 | -0.891 | 2.16 | 1.91 | 0.583 | 0.706 | -0.245
9 | CCTGCTAGGTCATGGTCCGCTAATCTACAGTATG | 2.55 | 3.73 | 4.05 | 1.74 | 2.66 | 2.86 | 1.1 | 1.27 | 0.414
10 | TCATATAGGTAAAAGATGAAAGTCGGTGTGGTAA | -0.433 | 0.301 | 0.223 | 1.73 | 0.923 | 0.0309 | 0.103 | 0.912 | -0.0575
11 | ATCTCTAGGTAAGACTAAGTTCAGTGAAGAACGC | 1.85 | 0.933 | 0.697 | 0.96 | 0.46 | 1.34 | 0.876 | 1.7 | 2.25
12 | CAAACTAGGTCAAGAGGGCAAAGTCCGCTTCCCG | 4.13 | 5.73 | 5.4 | 1.86 | 4.07 | 3.04 | 1.03 | 3.46 | 1.78
13 | AGAACGAGGGCACCCTGAGTTGATAGCAGAGTAG | 0.823 | 1.54 | 1.76 | 1.42 | 1.14 | 1.59 | -0.12 | 1.47 | 1.36
14 | GGAGACAGGTGAAACGCAGGTAACTCAGGGTGGC | 0.55 | 1.11 | 0.252 | -0.648 | 0.638 | 1.48 | 0.0199 | -0.319 | -0.609
15 | ACTCGGAGCACAAAGGTCAGAGCTACGCCAGTGA | 4.45 | 5.16 | 5.11 | 0.345 | 4.98 | 2.63 | -0.28 | 3.58 | 0.477
16 | CCTAGTTGGTCATGGTCACACACGCTATAGGTAC | 1.56 | 1.06 | 1.54 | 0.565 | 0.699 | 0.458 | 0.619 | 0.655 | 0.905
17 | GCTAGCAGGCCATTTTGGTCACTCAATGACGGGC | 0.0226 | -0.296 | 0.212 | -0.337 | -0.426 | -0.234 | -0.974 | -0.816 | -0.748
18 | CTGACTGGGGCATAAGGTTACCATAAGCCAGCCC | 1.92 | 1.99 | 1.46 | -0.277 | 1.4 | 2.42 | 1.35 | 0.451 | -0.328
19 | TTACCAAGGTGAATGTCGTTGATCCCTCTGTAGA | 0.851 | 0.459 | 0.367 | 0.1 | 0.711 | 1.82 | 0.923 | 0.328 | -0.448
20 | ATCGAAAGGTCGGGAGGTGAGTATACAGAAAGGC | 2.92 | 3.82 | 3.34 | 0.594 | 3.58 | 2.21 | 0.967 | 2.24 | 0.718
21 | CGAACGCGGGCATGAGTTGATAGCAAATGCCGAT | -0.346 | -0.206 | 0.05 | 0.305 | -0.124 | -0.413 | -0.72 | -0.376 | 0.0939
22 | AGAATGAGGTTAAAATCAGGGAAACAGAATACAT | 0.545 | 1.94 | 1.31 | 1.51 | 2.62 | 2.4 | 0.43 | 1.33 | 0.808
23 | CAAACTAGGTCGCGAAAGGTCAAAGTCGAATGAC | 5.22 | 6.69 | 6.26 | 1.98 | 7.33 | 4.79 | 1.51 | 5.94 | 3.37
24 | ATCGAAAGGTCGACGAGGTGACTATACACCGTTT | 3.13 | 4.44 | 4.48 | 1.17 | 5.08 | 3.95 | 1.27 | 5.95 | 1.11
25 | TCATATAGGAAATACAGGTGAAAGTCGGCATCTA | 0.167 | 0.527 | 0.553 | 2.12 | 1.37 | 0.441 | 0.299 | 1.02 | 0.241
26 | GCTTACGTGTCAAAGGTTATAGCATGAATAGAAT | 1.28 | 3.21 | 1.5 | 0.885 | 4.41 | 1.81 | -0.725 | 2.29 | -0.00185

Row | Sequence | PBM binding z-score [1] | PBM binding z-score [2] | PBM binding z-score [3] | PBM binding z-score [4] | PBM binding z-score [5] | PBM binding z-score [6] | PBM binding z-score [7] | PBM binding z-score [8] | PBM binding z-score [9]
27 | TTACCAAGGTGAGCTGAGGTTGTTGATCCAACTC | 0.122 | -0.185 | 0.109 | -0.414 | -0.0103 | 3.29 | 0.439 | 0.678 | -0.373
28 | ATATCTAGGTAAGACTCAGTTCAGTGAAGAACGC | 0.918 | 0.275 | 0.108 | 0.525 | 0.354 | 0.631 | 0.604 | 0.941 | 1.41
29 | ATCGAAAGGTCGACGAGGTGAGTATTCACCGTTT | 3.13 | 4.29 | 4.32 | 1.13 | 4.63 | 3.65 | 0.672 | 5.38 | 0.806
30 | GGAACGAGGGCAAGTTGATAGTAGAGTTTGATGG | 1.75 | 1.54 | 2.17 | 2.51 | 0.814 | 1.36 | 0.454 | 1.34 | 2.31
31 | TCGAGGAGGTTAGTCGGGGCATTCAGCCAACATA | 1.08 | 0.581 | 0.486 | 0.514 | 0.67 | 2.08 | 0.602 | 3.8 | 1.04
32 | ATACCAAGGTGATCGAGAGGTCGTTGATACTAAC | 1.77 | 2.91 | 1.06 | 0.829 | 1.71 | 2.59 | 0.902 | 3.02 | 1.98
33 | TCTATTAGTTGATTATGGCAACCGAAACAGCGGA | -0.245 | 0.408 | 0.199 | 1.38 | 0.509 | 0.165 | 0.396 | 1.08 | 0.715
34 | CGTCCAAGGTCAAAGGTTAGTGAAGAGATGACGG | 4.34 | 7.04 | 6.48 | 3.99 | 8.4 | 4.33 | 2.53 | 5.39 | 3.02
35 | GGAACGAGGGCATTCGAGTTGACAGCATGGCGAT | 0.801 | 1.2 | 1.69 | 3.06 | 0.845 | 3.83 | -0.733 | 3.41 | 2.99
36 | ATATGTAGGTTATCGGGACATTCAGTTTGCGCAT | 1.09 | 0.79 | 1.16 | 0.776 | 1.03 | 1.72 | 1.55 | 1.04 | 1.48
37 | TCTCGTAGATCAGCAGGTTAAGAAAGCTGGCCAA | -0.209 | -0.0899 | -0.67 | 0.451 | 0.405 | 0.0434 | -0.546 | 0.21 | -0.597
38 | CGAACTAGGTCATCCAGGGCAGTGAATACATTGA | 3.48 | 4.41 | 5.14 | 2.14 | 2.97 | 3.78 | 1.25 | 5.26 | 2.25
39 | CCTCGGAGGACAAAAGGTCAGAGCTGTCCGCTTT | 5.18 | 6.04 | 5.86 | 0.812 | 4.67 | 3.07 | 0.53 | 3.17 | 0.674
40 | GCTTGTAGATCAGGGTTAAGAAAGACTAAGCTAA | 0.053 | 0.416 | 0.152 | 0.053 | 0.823 | 0.939 | -0.435 | 0.179 | 0.148
41 | CAAACTAGGTCACGACAGGTCAAAGTCGAATGAC | 4.83 | 6.43 | 6.78 | 2.05 | 6.08 | 5.05 | 2.47 | 6.07 | 2.23
42 | CAAACTAGGTCACGAAATGTCAAAGTCGAATGAC | 3.6 | 4.86 | 5.58 | 2.02 | 3.79 | 3.51 | 1.5 | 3.47 | 1.1
43 | AGAATGAGGTTACCAAAGATCTGGGAAACGCTTG | 0.57 | 1.94 | 1.49 | 0.786 | 2.42 | 2.51 | 0.542 | 0.954 | 0.122
44 | GATCCAGGGTCAAGGCCAGAGTACGCGTATTGAT | 3.61 | 5.58 | 5.08 | 2.45 | 6.11 | 3.65 | 1.11 | 4.58 | 2.04
45 | ATCTCTAGGTAAGACTCAGGTCAGTGAAGAACGC | 2.52 | 1.49 | 1.35 | 0.359 | 0.773 | 2.67 | 2.37 | 0.693 | 0.803
46 | CCTGCTAGGTCAATAGTCAGCTAAAGCAGCTCGC | 2.18 | 3.06 | 3.91 | 1.56 | 1.42 | 1.74 | 0.258 | 0.487 | -0.379
47 | TCGAGTAGGTTACCATTGGGGCATTCAGCTTTCT | 0.675 | 0.565 | 0.217 | 0.45 | 0.293 | 0.633 | -0.238 | 0.0183 | -0.46
48 | GCTATTAGTTGGAAGGGCAACCGAATGATTCTCG | 0.941 | 0.317 | 0.522 | 0.581 | 0.0792 | -0.126 | -0.242 | -0.223 | -0.28
49 | TAGCCTAGGTCATTGGGCCAGAATAGTACGCATC | 2.6 | 4.03 | 4.07 | 1.58 | 2.8 | 2.66 | 0.586 | 2.01 | 1.12
50 | CCAGACAGGTGAGAAGGTAACTAAGCCTCGATTA | 0.66 | 0.524 | 0.586 | -0.275 | 0.277 | 0.221 | -0.101 | -0.0342 | -0.0907
51 | CTCGAAAGGTCGTGCTCAGGTGAGTTTACCAAAC | 2.8 | 5.22 | 4.34 | 2.46 | 5.17 | 3.84 | 1.18 | 3.98 | 3.54
52 | ATCGAAAGGTCGTGAGGTGAGGATACAGAAAGGC | 3.16 | 4.81 | 3.99 | 1.31 | 5.33 | 3.74 | 2.51 | 3.46 | 0.974

From the supplement of paper PMC6555819
